In publication PMC5540273 (PLoS ONE, 2017):
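Note: KINOMEscan kinase panel screen.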

What follows are molecules tested on MAP3K15. Details: concentration: 1 μM, replicates: in singlicate; n = 1.
With `COc1cccc(NC(=O)Nc2ccc(C)c(-c3ccc(C(=O)Nc4ccncc4)cc3)c2)c1` [GSK1398474] the “%Inh” value was 0%. With `CS(=O)(=O)Cc1ccc(Nc2nccc(-c3c(-c4cccc(NC(=O)C5CCCCC5)c4)nn4ncccc34)n2)cc1` [GSK350559] the “%Inh” value was 38%. For `COc1ccc(Nc2nccc(-c3ccc(NC(=O)c4cc5cc(F)ccc5[nH]4)cc3)n2)cc1` [GSK1229496], the “%Inh” value was 0%. For `Cc1cccc2c(-c3ccncn3)c(-c3ccc(F)cc3)nn12` [GW515532], the “%Inh” value was 0%. With `NS(=O)(=O)c1cccc(N/C=C2\C(=O)Nc3ccc(S(=O)(=O)Cc4c(Cl)cccc4Cl)cc32)c1` [GSK398099] the “%Inh” value was 0%. In the case of `O=C(Nc1n[nH]c2nc(-c3ccco3)c(Br)cc12)C1CCN(Cc2ccccc2)C1.O=C(O)[C@H](O)[C@@H](O)C(=O)O` (stereo not drawn) [SB-742034], the “%Inh” value is reported as 12%. For `COc1ccc(-c2coc3ccc(-c4nnc(C)o4)cc23)cc1`, the “%Inh” value was 0%. In the case of `O=c1cc(N2CCOCC2)nc2n(Cc3ccccc3F)ccn12` [GSK2297428], the “%Inh” value is reported as 0%. For `COC(=O)c1cccc(NC(=O)NC2CCN(c3ccnc(Nc4ccc(F)cc4)n3)C2)c1` (stereo not drawn) [GSK1379725], the “%Inh” value was 0%. For `Cc1c(Cn2c(C)c(C)n3c(=O)cc(N4CCOCC4)nc23)cccc1C(F)(F)F` [GSK2328680], the “%Inh” value was 0%. For `CNC(=O)c1ccc(C)c(-n2c(C)cc(OCc3ccc(F)cc3F)c(Br)c2=O)c1`, the “%Inh” value was 0%. In the case of `COc1ccc(Nc2nccc(N3CCC(NC(=O)c4cc5ccccc5s4)C3)n2)cc1` (stereo not drawn) [GSK1379738], the “%Inh” value is reported as 0%. In the case of `CC(=O)c1cccc(NC(=O)NC2CCN(c3ccnc(Nc4ccc(F)cc4)n3)C2)c1` (stereo not drawn) [GSK1379710], the “%Inh” value is reported as 7%. In the case of `O=C1NC(=O)C(c2ccc(Cl)cc2)=C1Nc1cccc(Cl)c1` [SB-317651], the “%Inh” value is reported as 0%. With `Cc1ccc(NC(=O)Nc2ccccc2F)cc1-c1ccc(C(=O)Nc2ccncc2)cc1` [GSK1398477] the “%Inh” value was 0%. With `Cc1ccc(NC(=O)c2ccc(Cl)cc2)cc1-c1ccc(C(=O)Nc2ccncc2)cc1` [GSK1398467] the “%Inh” value was 0%. `Cc1ccccc1-c1cc(-c2c[nH]nc2-c2ccccn2)ccn1` [GW680061] was tested, and the “%Inh” value was 0%. For `CC[C@@H]1CO[C@H](C(=O)Nc2ccccc2)CN1c1cc(-c2ccc3c(N)n[nH]c3c2)nc(NC)n1` [GSK2376236], the “%Inh” value was 0%. With `COc1ccc(CSc2nnc(-c3ccc4ncsc4c3)o2)cc1C(F)(F)F` the “%Inh” value was 0%. With `Cc1ccc(-c2nc(Nc3ccncc3)c3ccccc3n2)s1` [GSK189015] the “%Inh” value was 12%. For `Cc1ccccc1Cn1ccn2c(=O)cc(N3CCOCC3)nc12` [GSK2269905], the “%Inh” value was 0%. With `CS(=O)(=O)CCNCc1nc(-c2ccc3ncnc(Nc4ccc5c(cnn5Cc5ccccc5)c4)c3c2)cs1.Cl.Cl` [GW569716] the “%Inh” value was 0%. In the case of `Cc1nccc(-c2c(-c3ccc(F)cc3)ncn2CCCN2CCOCC2)n1.Cl` [SB-282975], the “%Inh” value is reported as 28%. For `Cn1cncc1C(=O)NC1CCN(c2ccnc(Nc3ccc(F)cc3)n2)C1` (stereo not drawn) [GSK1379717], the “%Inh” value was 0%. In the case of `CN1c2ccc(-c3ccc(C(N)=O)cc3)cc2-c2[nH]ncc2S1(=O)=O`, the “%Inh” value is reported as 0%. `CC(C)c1cc(-c2ccc3c(N)n[nH]c3c2)nc(N)n1` [GSK2250882] was tested, and the “%Inh” value was 0%. With `O=C(Nc1n[nH]c2nc(-c3cccs3)c(Br)cc12)C1CC1` [SB-735297] the “%Inh” value was 41%. With `Cc1ccc(NC(=O)Nc2ccc(Cl)cc2)cc1-c1ccc(C(=O)Nc2ccncc2)cc1` [GSK1398472] the “%Inh” value was 0%. In the case of `Fc1ccc(-c2nn3cccc(F)c3c2-c2ccncc2)cc1` [GW475620], the “%Inh” value is reported as 0%. For `CC(C)c1ccc(O)cc1Nc1ccnc2ccc(C(F)(F)F)cc12` [GW482059], the “%Inh” value was 13%. With `Fc1ccc(-c2nc3n(c2-c2ccncc2)CCS3)cc1` [GI98581] the “%Inh” value was 0%. In the case of `O=C(Nc1n[nH]c2cc(-c3ccsc3)ccc12)C1CC1` [SB-732932], the “%Inh” value is reported as 45%. For `Cc1cnc(N)c(/C=C/c2cncc(C(=O)NCCc3ccc(Cl)cc3Cl)c2)c1.Cl` [GSK190937], the “%Inh” value was 0%. With `CC(=O)c1c(C)c2cnc(Nc3ccc(N4CCNCC4)cn3)nc2n(C2CCCC2)c1=O` the “%Inh” value was 0%. With `COc1ccc2cc(-c3nc(-c4ccccc4C(C)C)[nH]c3-c3ccncc3)ccc2c1` [SB-660566] the “%Inh” value was 17%. With `CCc1ccc(-c2ccc3c(c2)-c2n[nH]cc2S(=O)(=O)N3C)cc1` the “%Inh” value was 0%.

These molecules were tested on MAP3K1. Details: concentration: 1 μM, replicates: in singlicate; n = 1.
With `COc1cccc(NC(=O)Nc2ccc(C)c(-c3ccc(C(=O)Nc4ccncc4)cc3)c2)c1` [GSK1398474] the “%Inh” value was 13%. With `CS(=O)(=O)Cc1ccc(Nc2nccc(-c3c(-c4cccc(NC(=O)C5CCCCC5)c4)nn4ncccc34)n2)cc1` [GSK350559] the “%Inh” value was 30%. With `COc1ccc(Nc2nccc(-c3ccc(NC(=O)c4cc5cc(F)ccc5[nH]4)cc3)n2)cc1` [GSK1229496] the “%Inh” value was 0%. For `Cc1cccc2c(-c3ccncn3)c(-c3ccc(F)cc3)nn12` [GW515532], the “%Inh” value was 0%. `NS(=O)(=O)c1cccc(N/C=C2\C(=O)Nc3ccc(S(=O)(=O)Cc4c(Cl)cccc4Cl)cc32)c1` [GSK398099] was tested, and the “%Inh” value was 15%. `O=C(Nc1n[nH]c2nc(-c3ccco3)c(Br)cc12)C1CCN(Cc2ccccc2)C1.O=C(O)[C@H](O)[C@@H](O)C(=O)O` (stereo not drawn) [SB-742034] was tested, and the “%Inh” value was 18%. In the case of `COc1ccc(-c2coc3ccc(-c4nnc(C)o4)cc23)cc1`, the “%Inh” value is reported as 0%. `O=c1cc(N2CCOCC2)nc2n(Cc3ccccc3F)ccn12` [GSK2297428] was tested, and the “%Inh” value was 2%. For `COC(=O)c1cccc(NC(=O)NC2CCN(c3ccnc(Nc4ccc(F)cc4)n3)C2)c1` (stereo not drawn) [GSK1379725], the “%Inh” value was 8%. `Cc1c(Cn2c(C)c(C)n3c(=O)cc(N4CCOCC4)nc23)cccc1C(F)(F)F` [GSK2328680] was tested, and the “%Inh” value was 16%. `CNC(=O)c1ccc(C)c(-n2c(C)cc(OCc3ccc(F)cc3F)c(Br)c2=O)c1` was tested, and the “%Inh” value was 0%. In the case of `COc1ccc(Nc2nccc(N3CCC(NC(=O)c4cc5ccccc5s4)C3)n2)cc1` (stereo not drawn) [GSK1379738], the “%Inh” value is reported as 5%. `CC(=O)c1cccc(NC(=O)NC2CCN(c3ccnc(Nc4ccc(F)cc4)n3)C2)c1` (stereo not drawn) [GSK1379710] was tested, and the “%Inh” value was 3%. In the case of `O=C1NC(=O)C(c2ccc(Cl)cc2)=C1Nc1cccc(Cl)c1` [SB-317651], the “%Inh” value is reported as 0%. With `Cc1ccc(NC(=O)Nc2ccccc2F)cc1-c1ccc(C(=O)Nc2ccncc2)cc1` [GSK1398477] the “%Inh” value was 12%. `Cc1ccc(NC(=O)c2ccc(Cl)cc2)cc1-c1ccc(C(=O)Nc2ccncc2)cc1` [GSK1398467] was tested, and the “%Inh” value was 12%. In the case of `Cc1ccccc1-c1cc(-c2c[nH]nc2-c2ccccn2)ccn1` [GW680061], the “%Inh” value is reported as 10%. `CC[C@@H]1CO[C@H](C(=O)Nc2ccccc2)CN1c1cc(-c2ccc3c(N)n[nH]c3c2)nc(NC)n1` [GSK2376236] was tested, and the “%Inh” value was 21%. For `COc1ccc(CSc2nnc(-c3ccc4ncsc4c3)o2)cc1C(F)(F)F`, the “%Inh” value was 0%. For `Cc1ccc(-c2nc(Nc3ccncc3)c3ccccc3n2)s1` [GSK189015], the “%Inh” value was 40%. With `Cc1ccccc1Cn1ccn2c(=O)cc(N3CCOCC3)nc12` [GSK2269905] the “%Inh” value was 2%. With `CS(=O)(=O)CCNCc1nc(-c2ccc3ncnc(Nc4ccc5c(cnn5Cc5ccccc5)c4)c3c2)cs1.Cl.Cl` [GW569716] the “%Inh” value was 12%. For `Cc1nccc(-c2c(-c3ccc(F)cc3)ncn2CCCN2CCOCC2)n1.Cl` [SB-282975], the “%Inh” value was 20%. For `Cn1cncc1C(=O)NC1CCN(c2ccnc(Nc3ccc(F)cc3)n2)C1` (stereo not drawn) [GSK1379717], the “%Inh” value was 2%. `CN1c2ccc(-c3ccc(C(N)=O)cc3)cc2-c2[nH]ncc2S1(=O)=O` was tested, and the “%Inh” value was 0%. For `CC(C)c1cc(-c2ccc3c(N)n[nH]c3c2)nc(N)n1` [GSK2250882], the “%Inh” value was 0%. For `O=C(Nc1n[nH]c2nc(-c3cccs3)c(Br)cc12)C1CC1` [SB-735297], the “%Inh” value was 12%. For `Cc1ccc(NC(=O)Nc2ccc(Cl)cc2)cc1-c1ccc(C(=O)Nc2ccncc2)cc1` [GSK1398472], the “%Inh” value was 3%. For `Fc1ccc(-c2nn3cccc(F)c3c2-c2ccncc2)cc1` [GW475620], the “%Inh” value was 9%. In the case of `CC(C)c1ccc(O)cc1Nc1ccnc2ccc(C(F)(F)F)cc12` [GW482059], the “%Inh” value is reported as 0%. `Fc1ccc(-c2nc3n(c2-c2ccncc2)CCS3)cc1` [GI98581] was tested, and the “%Inh” value was 13%. In the case of `O=C(Nc1n[nH]c2cc(-c3ccsc3)ccc12)C1CC1` [SB-732932], the “%Inh” value is reported as 23%. With `Cc1cnc(N)c(/C=C/c2cncc(C(=O)NCCc3ccc(Cl)cc3Cl)c2)c1.Cl` [GSK190937] the “%Inh” value was 7%. With `CC(=O)c1c(C)c2cnc(Nc3ccc(N4CCNCC4)cn3)nc2n(C2CCCC2)c1=O` the “%Inh” value was 0%. `COc1ccc2cc(-c3nc(-c4ccccc4C(C)C)[nH]c3-c3ccncc3)ccc2c1` [SB-660566] was tested, and the “%Inh” value was 20%. For `CCc1ccc(-c2ccc3c(c2)-c2n[nH]cc2S(=O)(=O)N3C)cc1`, the “%Inh” value was 0%.
